# JMJD2E inh – qHTS Assay for Inhibitors of Human Jumonji Domain Containing 2E (JMJD2E) | Potency, µM (series often up to 57.1 µM), without a hit: at the highest dose activity change, negative = inhibition, actives largely listed as inhibitors | hit rate 1.6% among 230,000 | AID 2147, 2009 | JMJD2E catalytic domain, FDH-coupled NADH fluorescence (FDH is formaldehyde dehydrogenase) | Lysine-specific demethylase 4E (Homo sapiens), B2RXH2; active = well fitted inhibition curve with a large enough effect, not every such curve was filed as active; inconclusive = small, poorly fitted or top-dose-only effect, or another doubt; inactive = no such curve, though single readings can be large or run the other way;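 note: potency is the fitted concentration of half-maximal effect; 0% = wells with enzyme and -100% = buffer wells without enzyme; nearly all actives have a fitted effect of over 50% in size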
# Target sequence (B2RXH2 1-337 limits assumed): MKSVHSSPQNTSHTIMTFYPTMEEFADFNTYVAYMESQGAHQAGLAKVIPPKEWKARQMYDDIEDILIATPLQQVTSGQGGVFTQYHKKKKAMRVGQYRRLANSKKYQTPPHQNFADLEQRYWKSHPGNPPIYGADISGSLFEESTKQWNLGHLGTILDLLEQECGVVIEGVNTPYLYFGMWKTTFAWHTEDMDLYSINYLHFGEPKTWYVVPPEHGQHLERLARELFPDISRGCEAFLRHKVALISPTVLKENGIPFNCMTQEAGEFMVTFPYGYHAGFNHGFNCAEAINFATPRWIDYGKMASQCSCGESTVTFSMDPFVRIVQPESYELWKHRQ
# Tau FP inhib – qHTS for Inhibitors of Tau Fibril Formation, Fluorescence Polarization; K18 P301L tau heparin fibrillization, Alexa594 FP, 6 h; Potency, µM (top dose mostly 57.7 µM), inactives show top-dose activity, negative = inhibition, actives largely listed as inhibitors; hit rate 0.39% among 280,000; note: potency is the fitted concentration of half-maximal effect; nearly all actives have a fitted effect of over 55% in size
# Target sequence (P10636 561-689 P618L limits assumed): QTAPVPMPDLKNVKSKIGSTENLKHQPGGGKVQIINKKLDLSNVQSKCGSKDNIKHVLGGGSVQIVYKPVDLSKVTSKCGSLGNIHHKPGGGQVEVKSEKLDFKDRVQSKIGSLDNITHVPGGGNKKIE
#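 K18 P301L tau (15 uM unlabeled/0.24 uM Alexa 594-labeled, final) + compound + heparin 20 uM final; 100 mM NaOAc pH 7; 6 hr 37 C; ThT 30 uM final added, 1 hr RT; FP ex 555/em 632 nm.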
# Tau fluor counter – Counterscreen qHTS for Inhibitors of Tau Fibril Formation, Fluorescence Polarization. tau K18 P301L Alexa594 fluorescence, heparin fibrillization. AID 1463, 2008. Potency, µM (top dose mostly 57.7 µM), for the others: at the highest dose activity change, negative = decrease. hit rate 0.93% among 280,000; note: potency is the fitted concentration of half-maximal effect; nearly all actives have a fitted effect of over 55% in size
#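 Human K18 P301L tau (15 uM unlabeled plus 0.24 uM Alexa 594-labeled, final) in 100 mM sodium acetate pH 7 was mixed with compound and 20 uM heparin and incubated 6 hr at 37 C.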
# PNC inhibitor – High Content Assay for Compounds that inhibit the Assembly of the Perinucleolar Compartment | PC3M PTB-GFP, PNC prevalence imaging, 16 h; active compounds read low | activity change (PNC), negative = inhibition, % at 10 µM | hit rate 3.1% among 140,000 | AID 2417, 2010;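 active = readout at or below -70, meaning at least 70% loss of cells showing the perinucleolar compartment, a nuclear body marking cancer cells; inconclusive = readout between -30 and a set limit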;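 note: plate controls were DMSO wells for no effect and camptothecin positive control wells for full effect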
#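 Read-out is percentage of cells bearing a perinucleolar compartment, from automated 20x imaging of fixed, Hoechst-stained PC3M PTB-GFP cells. Cells were seeded 4 h, then exposed 16 h to compound (23 nl of library stock) in duplicate plates.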
# Tau ThT inhib – qHTS for Inhibitors of Tau Fibril Formation, Thioflavin T Binding | recombinant tau K18 P301L, heparin-induced fibrillization, ThT fluorescence | Potency, µM (top dose mostly 57.4 µM), for the others: top-dose activity, negative = inhibition, actives largely listed as inhibitors | hit rate 2.1% among 270,000; note: potency is the fitted concentration of half-maximal effect; nearly all actives have a fitted effect of over 55% in size
#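 ThT emission at 510 nm, taken 1 hr after adding 30 uM dye, quantifies aggregates formed when 20 uM heparin acts on human tau K18 P301L for 6 hr at 37 C.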
# NPSR antag – qHTS Assay for Antagonists of the Neuropeptide S Receptor: cAMP Signal Transduction | Q6W5P4 | AID 1461, 2008 | hit rate 1% among 220,000 | Potency, µM (doses to about 38.3 µM), for inactives: at the highest dose activity change, negative = inhibition, hits mostly inhibitors | CHO-NPSR cells, cAMP TR-FRET, antagonist mode; note: potency is the fitted concentration of half-maximal effect; nearly all actives have a fitted effect of over 50% in size
# Numbers without * were called inactive; ? = inconclusive; · = no result given; [ ] = another dose, or the depositor's remark. Sampled rows, rich in hits. Any-hit rate of the full collection: about 5.1%. Unless noted, calls come from the whole dose curve; as a rule, active = well fitted curve in the direction sought with a large enough effect; inconclusive = small, poorly fitted or top-dose-only effect, or another doubt; inactive = no such curve, though single readings can be large; an effect the other way counts as inactive or inconclusive. Unless noted, % is set by controls: 0 for no effect and ±100 for the full control effect.
SMILES,JMJD2E inh,Tau FP inhib,Tau fluor counter,PNC inhibitor,Tau ThT inhib,NPSR antag
CN(C)C=Nc1ccccc1C1C=NNC1=O (stereo unspecified),-29.8%,-6.6%,-28.6%,·,11.2µM*,-0.2%
O=C(Nc1nnc(S(=O)(=O)N2CCc3ccccc32)s1)c1cccc(Cl)c1,·,-0.6%,-3.5%,·,?,·
O=C(CSc1nccn1-c1ncc(C(F)(F)F)cc1Cl)c1ccc(Cl)cc1,6.1%,?,-15.0%,15.5,17.8µM*,-13.0%[46.1 µM]
CCCCC1=CC2=C(c3ccco3)C(=O)C(C)(OC(=O)c3ccc(OC)cc3)C(=O)C2=CN1CCOC (stereo unspecified),-7.8%[11.4 µM],-3.8%[11.6 µM],-5.1%[11.6 µM],·,?,-19.8%
CCCS(=O)(=O)NCCc1sc2nc(-c3ccc(F)cc3)nn2c1C,·,-7.9%,-13.8%,·,-8.1%,·
CCOc1cc(/C=C2/C(=N)N3OC(C)=CC3=NC2=O)ccc1OCCOc1ccccc1,-21.2%,-5.9%,-12.8%,-21.3,?,10µM*
O=C(N/N=C1\CCCc2ccccc21)c1ccccc1Cl,4.7%,-1.9%,-10.1%,·,?,-6.9%
COc1ccc(NS(=O)(=O)c2ccc3nc(COc4cccc5ccccc45)[nH]c3c2)cc1,3.9%,22.4µM*,10µM*[quencher],-11.6,-10.6%,-22.7%
O=C(CSc1nnnn1C1CCCCC1)N1CCN(C(=O)c2ccco2)CC1,?,9.3%[2.34 µM],-53.5%,·,3.55µM*,32.0%
Cc1ccc(NC(=O)CSc2nc3ccc(NC(=O)c4cccs4)cc3s2)c(C)c1,·,17.8µM*,?,·,-9.7%,·
CC(=O)OCCCNc1cc(Sc2ccc(C)cc2)c2nonc2c1[N+](=O)[O-],5.7%,-7.6%,?,?,?,-13.1%[46.1 µM]
COc1cccc(-n2c(SCC(=O)Nc3nccs3)nnc2-c2ccoc2C)c1,3.7%,0.1%,-11.3%,-100.0*,-17.2%,-1.1%[46.1 µM]
CCc1nc2ccccc2c(=O)n1NC(=O)c1c(O)c2cccc3c2n(c1=O)CCC3,12.3%,4.2%,-2.1%,-83.4*,-8.3%,1.8%[46.1 µM]
CCCCC/C=C\C/C=C\CCCCCCCC(=O)NCCCC(=O)O,7.0%,0.1%,-8.1%,·,-5.2%,·
O=C(O)c1cccc(Oc2ccccc2[N+](=O)[O-])c1,15.3%,2.8%,-4.3%,-116.4*,-3.2%,3.3%
Cc1ccc(CNC(=O)CCCCCn2c(=O)c3sccc3n(CC(=O)N(C)c3ccccc3)c2=O)cc1,·,0.8%,-10.3%,·,-6.5%,·
Cc1ccccc1-c1nc(P(=O)(c2ccccc2)c2ccccc2)c(N2CCOCC2)o1,-2.4%,-3.1%,-14.8%,·,?,50.7%
O=C(CSc1nc(Nc2ccccc2)c2ccccc2n1)c1ccc(Cl)cc1,·,2.9%,3.3%,·,7.4%,·
COc1ccc(-c2cccc(C3CC=CC4C3C(=O)N(Cc3ccccc3)C4c3ccc4ccccc4c3)c2)cc1 (stereo unspecified),?,-7.8%,24.7%,·,16.8%,-29.3%
Oc1sc(C=Nc2ccc(F)cc2)c2ccccc12,?,-4.7%,-29.6%,?,-10.3%,?
COc1ccc2nc(NNC(=O)c3cc(=O)c4ccccc4o3)sc2c1,31.6µM*,-19.7%,?,·,4.47µM*,-6.4%
CC(C)(CNC(=O)c1ccc([N+](=O)[O-])c(Cl)c1)CNC(=O)c1ccc([N+](=O)[O-])c(Cl)c1,-0.2%,-2.0%,12.6µM*[quencher],16.3,?,?
Cc1ccc(C(=O)N2CCN(c3ccc(NC(=O)CSc4ccc(Cl)cc4)cc3)CC2)cc1,6.7%,-0.1%,-3.6%,-113.4*,1.4%,-14.5%
COc1ccc(Cc2nnc3c4cnn(C)c4ncn23)cc1,-7.3%,-2.7%,0.4%,-85.9*,-7.1%,-2.0%[46.1 µM]
CCOc1ccccc1-n1nnc(S(=O)(=O)c2ccc(C)cc2)c1N,·,-7.5%,-21.8%,·,-5.2%,·
SMILES,JMJD2E inh,Tau FP inhib,Tau fluor counter,PNC inhibitor,Tau ThT inhib,NPSR antag
COc1ccc(-c2cc(C(F)(F)F)nc(SCC(=O)NC(C)c3ccccc3)n2)cc1 (stereo unspecified),·,?,-13.7%,·,-4.8%,·
Cc1nc2ccccc2n1CC(=O)NCc1ccccc1,4.4%,6.5%,0.8%,-103.1*,-3.3%,0.0%[46.1 µM]
Cc1c(C(=O)OCCOC(C)C)[nH]c2c1C(=O)CC(c1ccco1)C2 (stereo unspecified),-10.8%,1.2%,-8.1%,-91.3*,-12.1%,22.1%
Nc1c(C(=O)Nc2ccc(S(=O)(=O)N3CCCC3)cc2)sc2nc3ccc(OC(F)(F)F)cc3cc12,1.5%,13.3%,-25.1%,-19.1,5.62µM*,?
CCCSc1cc(N2CCN(C)CC2)nc(-c2ccc(OC)cc2)n1,1.6%,?,?,-80.5*,-7.4%,21.3%[46.1 µM]
CC(C)Cn1cnc2c(c(-c3ccccc3)c(-c3ccccc3)n2Cc2ccco2)c1=N,8.0%,-2.7%,-1.6%,8.5,-15.9%,?
COC(=O)c1ccc(NC(=O)c2cc(=O)c3ccc(C)cc3o2)cc1,·,-3.4%,-21.2%,·,-20.9%,·
CCS(=O)(=O)CCSc1nc(-c2ccc(Br)cc2)cc(-c2ccccc2)c1C#N,·,?,-7.4%,·,-7.6%,·
COc1ccccc1C1Nc2cccc3cccc(c23)N1,?,-11.8%,?,39.9,22.4µM*,-6.8%[46.1 µM]
CCc1ccc2[nH]c(=O)c(C(c3nnnn3CCOC)N3CCN(c4ccccc4F)CC3)cc2c1 (stereo unspecified),?,?,-24.0%,?,17.8µM*,-11.9%[46.1 µM]
COC(=O)c1ccc(NC(=O)CN(c2cccc(C(F)(F)F)c2)S(C)(=O)=O)cc1,·,?,?,·,9.9%,·
CCN(c1cccc(C)c1)S(=O)(=O)c1ccc2[nH]c(=O)c(=O)[nH]c2c1,-23.8%,1.9%,2.4%,-103.2*,-3.5%,22.6%[46.1 µM]
CCCCN(CCCNC(=O)c1c(C)oc2nc[nH]c(=O)c12)Cc1ccccc1,·,-2.2%,-4.8%,·,1.9%,·
C(=N\Nc1nc2ccccc2s1)/c1cccs1,-7.2%,?,14.1µM*[quencher],24.4,14.1µM*,?
CCOC(=O)c1cc(NC(=O)Nc2ccccc2OC)c(C)nc1C,-0.8%,-0.5%,?,-80.9*,-11.2%,-11.0%[46.1 µM]
Cc1ccc(C(=O)COC(=O)c2cccc(NC(=O)c3ccc(Cl)cc3Cl)c2)cc1,·,?,-15.0%,·,5.0%,·
COc1ccc2oc(=O)c(-c3nc(-c4ccc(C)c(C)c4)cs3)cc2c1,·,-15.5%,-27.7%,·,-12.8%,·

# Bioassay records as filed in PubChem BioAssay.
